Measurements taken from PubChem BioAssay (NCATS).
Inconclusive results are not listed. Calls of active or inactive are those of the source. Calls come from the whole dose curve; as a rule, active = well fitted inhibition curve with a large enough effect; inconclusive = small, poorly fitted or top-dose-only effect; inactive = flat fitted curve, though single readings scatter.

Tested on: KB-3-1
Experiment: Cytotoxic Profiling of Annotated Libraries Using Quantitative High-Throughput Screening (AID 1296008); note: nearly all actives have a fitted effect of over 60% in size
Settings: Five cell lines viability, CellTiter-Glo ATP luminescence, 48-72 h; max response: active compounds read low
Summary of the method: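 Cells exposed to compounds for 48 or 72 hr at 37 degrees Celsius. Viability read as ATP-coupled luminescence with CellTiter-Glo after 10 min at room temperature.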
% is set by controls: 0 for no effect and ±100 for the full control effect; potency is the fitted concentration of half-maximal effect.

Compound | max response | outcome | Potency
CC1=C(C(=O)OC2CCCCC2)C(c2ccc([N+](=O)[O-])cc2)C2=C(CC(C)(C)CC2=O)N1 (centres undefined) | -12% (inactive) | – | –
CCO[C@H]1CN(C2CCC(O)(c3ccc4c(c3)OCO4)CC2)C[C@@H]1NC(=O)CNC(=O)c1cccc(C(F)(F)F)c1 (some centres undefined) | 7% (inactive) | – | –
Cc1cnn(-c2ccccc2)c1NC(=O)COCc1ccccc1 | 3.83% (inactive) | – | –
Fc1ccc(-c2nc(-c3c(F)cccc3F)[nH]c2-c2ccncc2)cc1 | 3.89% (inactive) | – | –
Cc1cn2c(n1)Cc1ccc(Cl)cc1C(c1ccc(N)cc1)=N2 | 1.16% (inactive) | – | –
CCn1c(N)c(C(=O)NC)c(=O)c2ccc(C#CC(C)(O)COC)nc21 (centres undefined) | 1.64% (inactive) | – | –
COc1ccc(NC(=O)c2ccc(C(=N)N(C)C)cc2)c(C(=O)Nc2ccc(Cl)cn2)c1 | 2.86% (inactive) | – | –
CC1(C)CC[C@]23CO[C@@]4(CCC5[C@@]6(C)CC[C@H](O[C@@H]7OC[C@H](O[C@@H]8O[C@H](CO)[C@@H](O)[C@H](O)[C@H]8O[C@@H]8OC[C@@H](O)[C@H](O)[C@H]8O)[C@H](O)[C@H]7O)[C@@](C)(CO)C6CC[C@@]5(C)[C@]4(C)CC2=O)[C@@H]3C1 (some centres undefined) | – | inactive | –
CC(C)(C)C1CCN(C(=O)n2ncc(C(O)(c3ccccc3)c3ccccc3)n2)CC1 | -15.2% (inactive) | – | –
CN(C)[C@@H]1CCc2[nH]c3ccc(NC(=O)c4ccc(F)cc4)cc3c2C1 | 1.75% (inactive) | – | –
O=C(NCCN1CCC(n2c(=O)[nH]c3ccccc32)CC1)c1ccc2ccccc2c1 | -2.44% (inactive) | – | –
COc1ccc2cc3c(NC(=O)c4ccco4)nn(C)c3nc2c1 | – | – | 13 µM (active)
CCCc1cc(C)n(C)c(=O)c1CN(C)C(=O)c1cc(-c2ccc(N3CCN(C(C)C)CC3)nc2)cc2c1cnn2C(C)C | 4.77% (inactive) | – | –
O=C(Nc1ccc(-c2ccc(Cl)c(Cl)c2)cc1)C1=C(O)c2ccccc2S(=O)(=O)N1 | -12.4% (inactive) | – | –
COc1ccc(C2(CNC(=O)c3ccc(NC(=O)c4ccco4)cc3)CCOCC2)cc1 | 8.83% (inactive) | – | –
O=C(NC[C@H](O)CN1CCc2ccccc2C1)c1ccnc(NC2CCC2)c1 | -4.24% (inactive) | – | –
C[C@@H]1C[C@H]2O[C@@]3(O[C@@H]2C(C)(C)O)C(O)[C@@]2(C)C4CCC5C(C)(C)[C@@H](O[C@H]6OC[C@H](O)[C@@H](O)[C@@H]6O)CC[C@@]56C[C@@]46CC[C@]2(C)C13 (some centres undefined) | -6.46% (inactive) | – | –
C=CC(=O)N1CCC[C@@H](n2nc(-c3cccc(C(=O)Nc4ccc(C(C)C)c(C)c4)c3)c3c(N)ncnc32)C1 | -9.98% (inactive) | – | –
COc1cc(CCc2cc(NC(=O)c3ccc(N4CC(C)NC(C)C4)cc3)n[nH]2)cc(OC)c1 (centres undefined) | – | – | 11.6 µM (active)
CCN(CCNC(=O)Nc1ccccc1Br)c1cccc(C)c1 | 2.25% (inactive) | – | –
COc1ccccc1C(=O)Nc1cccc(NC(=O)c2cccc(C)c2)c1 | 4.14% (inactive) | – | –
CC(=O)O[C@H]1CC(C)(C)CC2[C@]13CO[C@@]21CCC2[C@@]4(C)CC[C@H](O[C@@H]5OC[C@H](O[C@@H]6O[C@H](CO)[C@@H](O)[C@H](O)[C@H]6O[C@@H]6OC[C@@H](O[C@@H]7O[C@H](CO)[C@@H](O)[C@H](O)[C@H]7O)[C@H](O)[C@H]6O)[C@H](O)[C@H]5O[C@@H]5O[C@H](CO)[C@@H](O)[C@H](O)[C@H]5O)[C@@](C)(CO)C4CC[C@@]2(C)[C@]1(C)C[C@H]3O (some centres undefined) | -6.99% (inactive) | – | –
CN1CCN(c2ccc(OC(F)(F)F)c(Nc3ncc4c(n3)-c3c(c(C(N)=O)nn3CCO)CC4)c2)CC1 | – | – | 0.0366 µM (active)
C=CC(=O)N1CCCC(n2nc(-c3ccc(Oc4ccccc4)cc3)c3c(N)ncnc32)C1 (centres undefined) | -21.4% (inactive) | – | –
C=CC(C)(O)CC[C@@H]1[C@@]2(C)CCCC(C)(C)C2CC[C@@]1(C)O (some centres undefined) | -9.76% (inactive) | – | –
O=C(COc1ccc(C(=O)c2ccccc2)cc1)NC1CCN(Cc2ccccc2)CC1 | -23% (inactive) | – | –
CC(=O)NCc1cccc(OC[C@@H](O)CNCCc2ccc(NS(=O)(=O)c3ccccc3)cc2)c1 | -5.62% (inactive) | – | –
C[C@H]1CC[C@@]2(OC1)O[C@H]1CC3C4CC[C@H]5C[C@@H](O)CC[C@]5(C)C4=CC(=O)[C@]3(C)[C@H]1[C@@H]2C (some centres undefined) | 0.81% (inactive) | – | –
CCOC(=O)c1cnn(-c2ccccc2)c1NC(=O)c1cc2nc(-c3ccco3)cc(C(F)(F)Cl)n2n1 | 6.18% (inactive) | – | –
